Assay results published in the supplement of paper PMC7156485.
± gives the standard deviation of the averaged measurements.

test system: HCC1569; experiment: cell number relative to DMSO (% of DMSO); higher = more cells (less growth inhibition / toxicity); conditions: concentration: 10 µM; 24 h
Outline: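 In 384-well plates holding 800 HCC1569 or TDF cells per well in RPMI with 10% FBS, compounds were tested at 10 µM for 24 h at 37 °C in triplicate. Fixation used 3.7% formaldehyde. Staining used a rabbit anti-H1.0 antibody with an AlexaFluor 647 secondary, plus DAPI. Each value, H1.0 nuclear intensity or cell number, is a median of replicates shown as percent of the plate control, and HCC1569 values were smoothed for positional effects.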
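Also: TDF denotes transformed human dermal fibroblasts of mesenchymal origin.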

SMILES | cell number
Cc1cccc(Nc2ccccc2C(=O)O)c1C [Mefenamic acid] | 104
OCC1=CC(O)C2C=COC(OC3OC(CO)C(O)C(O)C3O)C12 (centres undefined) [Aucubin] | 99.6
CCCCCCCCCCCCCC(=O)NC(C)C(O)c1ccccc1 [D-erythro MAPP] | 104
CCCCCCCCCCCCCCCCOCC(COP(=O)([O-])OCC[N+](C)(C)C)OC(=O)NC (centres undefined) | 103
OCC1OC(n2cnc3c(NC4CCCCC4)ncnc32)C(O)C1O (centres undefined) [N6-Cyclohexyladenosine] | 100
CC(=O)Oc1ccccc1C(=O)Nc1ncc([N+](=O)[O-])s1 [2-{[(5-nitro-1,3-thiazol-2-yl)amino]carbonyl}phenyl acetate] | 89.4
CN(C)CCC=C1c2ccccc2C=Cc2ccccc21.Cl [Cyclobenzaprine hydrochloride] | 99.3
COc1cc2c(cc1OC)-c1cc(=Nc3c(C)cc(C)cc3C)n(C)c(=O)n1CC2.Cl [Trequinsin.HCl] | 102
Cl.NCCS [Cysteamine hydrochloride] | 101
CCCCCCCCCCCCCCCC(O)C(N)CO (centres undefined) [Dihydrosphingosine] | 102
C[C@@H](c1nc(-c2ccc(C#N)cc2)cs1)[C@](O)(Cn1cncn1)c1ccc(F)cc1F | 83.5
Cc1c(C)c2c(c(C)c1OC(=O)CCC(=O)O)CCC(C)(CCCC(C)CCCC(C)CCCC(C)C)O2 (centres undefined) [Tocopherol succinate] | 98.1
COC(=O)CNC(=O)C(=O)OC [methyl 2-(2-methoxy-2-oxoethylamino)-2-oxoacetate] | 96.5
CS(=O)(=O)CCNCc1nc(-c2ccc3ncnc(Nc4ccc(OCc5cccc(F)c5)c(Cl)c4)c3c2)cs1.Cl.Cl | 88.4
CCCc1c(OCCCCc2nn[nH]n2)ccc(C(C)=O)c1O | 104
CC1CNc2c(cccc2S(=O)(=O)NC(CCCN=C(N)N)C(=O)N2CCC(C)CC2C(=O)O)C1 (centres undefined) [Argatroban] | 107
C[n+]1cccc(C(=O)O)c1.[Cl-] | 99.8

SMILES | cell number
CCC1=CC2CN(C1)Cc1c([nH]c3ccccc13)C(C(=O)OC)(c1cc3c(cc1OC)N(C)C1C(O)(C(=O)OC)C(OC(C)=O)C4(CC)C=CCN5CCC31C54)C2 (centres undefined) [Vinorelbine] | 56.9 ± 1.3
Cn1ccnc1 [1-Methylimidazole] | 103
C=CC(C)(O)CCC1C(C)(O)CCC2C(C)(C)CCCC21C (centres undefined) [Sclareol] | 105
CCOP(=O)(OCC)C(=Cc1cc(C(C)(C)C)c(O)c(C(C)(C)C)c1)P(=O)(OCC)OCC | 90.7
OCC1OC(n2cnc3c(NC4CCCC4)nc(Cl)nc32)C(O)C1O (centres undefined) [2-Chloro-N6-cyclopentyladenosine] | 109
Nc1ccn(C2CCC(CO)O2)c(=O)n1 (centres undefined) [2',3'-dideoxycytidine] | 99.7
CC(C)C(CO)Nc1nc(Nc2ccc(C(=O)O)c(Cl)c2)c2ncn(C(C)C)c2n1 (centres undefined) | 100
COc1ccc(CC2c3cc(OC)c(OC)cc3CC[N+]2(C)C)cc1OC.[I-] (centres undefined) [Laudanosine methiodide] | 101
CC(=O)O.CSC(N)=NCCCC(N)C(=O)O [S-Methyl-L-thiocitrulline acetate] | 99.4
COc1cc(Nc2c(C#N)cnc3cc(OCCCN4CCN(C)CC4)c(OC)cc23)c(Cl)cc1Cl [Bosutinib] | 67
Cl.Cl.NCCNc1ncc(C(N)=O)c(Nc2cccc(C(F)(F)F)c2)n1.O.O [Syk Inhibitor II] | 82.1
CS(=O)(=O)CCNCc1ccc(-c2ccc3ncnc(Nc4ccc(OCc5cccc(F)c5)c(Cl)c4)c3c2)o1.Cc1ccc(S(=O)(=O)O)cc1.Cc1ccc(S(=O)(=O)O)cc1 [Lapatinib ditosylate] | 88.5
CCCOc1cc2c(cc1\C(C)=C/C=C/C(C)=C/C(=O)O)C(C)(C)CCC2(C)C | 97.9
CCOC(=O)C1=C(C)NC(=S)NC1c1cccc(O)c1 (centres undefined) [Monastrol] | 99.8
Cl.NC1C=CC=C(C(=O)O)C1 (centres undefined) [Gabaculine hydrochloride] | 103
O=c1[nH]c(=O)n(C2CC(O)C(CO)O2)cc1I (centres undefined) [Idoxuridine] | 103
O=C(O)COC(=O)Cc1ccccc1Nc1c(Cl)cccc1Cl [Aceclofenac] | 104
